Data taken from PubChem BioAssay AID1159580 (chemical genetic matrix, 2015).
Several values for one entry are separate records, joined by “and”; a condition that tells them apart may be missing. Equal entries are not always repeated. Among all 5,500 compounds or so, about 2,000 (36%) were called active. Not shown: some 18% with an inconclusive outcome. Rule as the data show it: active = normalized growth mostly below about 0.91 (no sharp cut-off); inconclusive = no clear call, values can overlap the other calls; inactive = mostly above about 0.92. Some of the results follow.

Assay: chemical genetic growth profiling, strain panel (AID 1159580);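 also: tested at 20 µM; growth read once vehicle control cultures reached saturation at 30 °C; 1 = growth at the plate median or of vehicle wells; lower values mean less growth of the strain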
Conditions: S. cerevisiae deletion strains, growth OD

Measured: normalized growth

OC(CCN1CCCCC1)(c1ccccc1)C1CCCCC1 (stereo unspecified)
active: locus YER155C, strain BEM2, active compounds read low 0.791
inactive: locus YAL013W, strain DEP1, active compounds read low 1.01 | locus YAL021C, strain ccr4, active compounds read low 0.968 | locus YAL026C, strain drs2, active compounds read low 0.994 | locus YAL030W, strain snc1, active compounds read low 0.97 | locus YAL040C, strain CLN3, active compounds read low 1.06 | locus YBL061C, strain skt5, active compounds read low 0.979 | locus YBR009C, strain hhf1, active compounds read low 0.993 | locus YBR021W, strain FUR4, active compounds read low 0.998 | locus YBR023C, strain chs3, active compounds read low 0.977 | locus YBR171W, strain sec66, active compounds read low 0.974 | locus YBR229C, strain ROT2, active compounds read low 1.01 | locus YBR231C, strain swc5, active compounds read low 0.957 | locus YBR279W, strain paf1, active compounds read low 0.984 | locus YCL011C, strain gbp2, active compounds read low 0.978 | locus YCL016C, strain dcc1, active compounds read low 0.993 | locus YCL029C, strain bik1, active compounds read low 1 | locus YCL061C, strain MRC1 (second series), active compounds read low 0.981 | locus YCL061C, strain MRC1, active compounds read low 0.966 | locus YCL069W, strain vba3, active compounds read low 0.974 | locus YCR088W, strain abp1, active compounds read low 0.98 | locus YDL005C, strain med2, active compounds read low 0.972 | locus YDL035C, strain GPR1, active compounds read low 1.01 | locus YDL040C, strain nat1, active compounds read low 0.98 | locus YDL074C, strain BRE1, active compounds read low 0.999 | locus YDL101C, strain DUN1, active compounds read low 1.01 | locus YDL134C, strain PPH21, active compounds read low 1.01 | locus YDL185W, strain tfp1, active compounds read low 1 | locus YDL192W, strain arf1, active compounds read low 1.01 | locus YDR001C, strain nth1, active compounds read low 0.969 | locus YDR069C, strain doa4, active compounds read low 0.948 | locus YDR101C, strain arx1, active compounds read low 0.995 | locus YDR137W, strain rgp1, active compounds read low 1.02 | locus YDR150W, strain NUM1, active compounds read low 1.02 and 0.996 | locus YDR159W, strain sac3, active compounds read low 0.998 | locus YDR162C, strain NBP2, active compounds read low 1.01 | locus YDR195W, strain ref2 0.927 | locus YDR297W, strain sur2, active compounds read low 0.965 | locus YDR318W, strain mcm21, active compounds read low 0.991 | locus YDR334W, strain swr1, active compounds read low 0.975 | locus YDR335W, strain msn5, active compounds read low 0.975 | locus YDR363W, strain ESC2, active compounds read low 0.954 | locus YDR388W, active compounds read low 0.996 | locus YDR392W, strain spt3, active compounds read low 1.01 | locus YDR502C, strain sam2, active compounds read low 0.998 | locus YEL003W, strain gim4, active compounds read low 0.975 | locus YEL037C, strain rad23, active compounds read low 0.969 | locus YEL061C, strain CIN8 (second series), active compounds read low 0.974 | locus YEL061C, strain CIN8, active compounds read low 1.01 | locus YER002W, strain NOP16, active compounds read low 1.03 | locus YER015W, strain faa2, active compounds read low 0.976 | locus YER016W, strain bim1, active compounds read low 1 | locus YER110C, active compounds read low 1 | locus YER111C, strain swi4, active compounds read low 0.961 | locus YER155C, strain BEM2 (second series), active compounds read low 0.929 | locus YER167W, strain BCK2, active compounds read low 1.01 | locus YFR010W, strain ubp6, active compounds read low 0.975 | locus YGL078C, strain dbp3, active compounds read low 0.991 | locus YGL086W, strain mad1, active compounds read low 0.993 | locus YGL167C, strain pmr1, active compounds read low 0.961 | locus YGL173C, strain kem1, active compounds read low 0.934 | locus YGL227W, strain vid30, active compounds read low 0.982 | locus YGL240W, strain doc1, active compounds read low 0.961 | locus YGL248W, strain PDE1, active compounds read low 1.01 | locus YGL253W, strain hxk2, active compounds read low 0.97 | locus YGR078C, strain PAC10, active compounds read low 0.996 | locus YGR135W, strain pre9, active compounds read low 0.985 | locus YGR229C, strain SMI1, active compounds read low 1 and 0.945 | locus YGR252W, strain gcn5, active compounds read low 0.975 | locus YHR013C, strain ard1, active compounds read low 0.971 | locus YHR027C, strain rpn1, active compounds read low 0.988 | locus YHR030C, strain SLT2, active compounds read low 1.02 and 0.961 | locus YHR079C, strain IRE1 (second series), active compounds read low 0.992 | locus YHR079C, strain IRE1, active compounds read low 0.99 | locus YHR094C, strain hxt1, active compounds read low 1 | locus YHR129C, strain ARP1, active compounds read low 1.01 | locus YHR142W, strain chs7, active compounds read low 0.978 | locus YHR200W, strain rpn10, active compounds read low 1 | locus YIL066C, strain RNR3, active compounds read low 1.01 | locus YIL073C, strain SPO22, active compounds read low 1.05 | locus YIL125W, strain kgd1, active compounds read low 1 | locus YIR030C, strain dcg1, active compounds read low 0.999 | locus YJL092W, strain hpr5, active compounds read low 0.954 | locus YJL095W, strain BCK1 (second series), active compounds read low 0.971 | locus YJL095W, strain BCK1, active compounds read low 0.984 and 0.98 | locus YJL115W, strain asf1, active compounds read low 0.961 | locus YJL129C, strain trk1, active compounds read low 0.953 | locus YJL134W, strain LCB3, active compounds read low 1.01 | locus YJL154C, strain vps35, active compounds read low 0.971 | locus YJL164C, strain tpk1, active compounds read low 1.01 | locus YJL166W, strain qcr8, active compounds read low 0.925 | locus YJL168C, strain set2, active compounds read low 0.991 | locus YJL187C, strain SWE1 (second series), active compounds read low 1.01 | locus YJL187C, strain SWE1, active compounds read low 0.975 | locus YJR043C, strain POL32, active compounds read low 1.01 | locus YJR066W, strain TOR1, active compounds read low 0.93
